Experimental findings from PMC11006913 are described below.

What all share (test): PBM; 200 nM protein, PBS
Common to all, as to conditions: dsDNA, one strand shown

In assay [1] the target is HOXB9 (Homo sapiens, UniProt P17482 171-250, T197M).
The target of assay [2] is HOXC9 (Homo sapiens, UniProt P31274 178-260, K195R).
For assay [3], the target named is HOXC10 (Homo sapiens, UniProt Q9NYD6 254-340).
In assay [4] the target is HOXB9 (Homo sapiens, UniProt P17482 171-250).
For assay [5], the target named is HOXC9 (Homo sapiens, UniProt P31274 178-260).
Assay [6] deals with HOXD13 (Homo sapiens, UniProt P35453 263-343, T313R).
In assay [7] the target is HOXC9 (Homo sapiens, UniProt P31274 178-260, R193K).
The target in assay [8] is HOXD13 (Homo sapiens, UniProt P35453 263-343).
Assay [9] concerns the target HOXC10 (Homo sapiens, UniProt Q9NYD6 254-340, K271E).
Assay [10] concerns the target HOXD13 (Homo sapiens, UniProt P35453 263-343, T313A).
In assay [11] the target is HOXB9 (Homo sapiens, UniProt P17482 171-250, R186Q).
For assay [12], the target named is HOXC9 (Homo sapiens, UniProt P31274 178-260, R222W).
Assay [13] deals with MSX2 (Homo sapiens, UniProt P35548 130-214, R199I).
Assay [14] has as its target MSX2 (Homo sapiens, UniProt P35548 130-214).
The target of assay [15] is PROP1 (Homo sapiens, UniProt O75360 56-141).
Assay [16] concerns the target PROP1 (Homo sapiens, UniProt O75360 56-141, R99H).
In assay [17] the target is PROP1 (Homo sapiens, UniProt O75360 56-141, F88S).
Assay [18] addresses MSX2 (Homo sapiens, UniProt P35548 130-214, F161Y).
Assay [19] concerns the target ALX4 (Homo sapiens, UniProt Q9H161 200-286).
Assay [20] concerns the target ALX4 (Homo sapiens, UniProt Q9H161 200-286, Q225E).

Chain of HOXC9 (Homo sapiens, UniProt P31274 178-260, R193K) (P31274 178-260 R193K): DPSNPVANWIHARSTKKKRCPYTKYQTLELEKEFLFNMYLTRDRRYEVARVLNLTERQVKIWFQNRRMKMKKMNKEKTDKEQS
Chain of HOXC9 (Homo sapiens, UniProt P31274 178-260, R222W) (P31274 178-260 R222W): as the sequence (P31274 178-260 R193K) above, with K16R, R45W counted along it
Chain of HOXB9 (Homo sapiens, UniProt P17482 171-250, R186Q) (P17482 171-250 R186Q): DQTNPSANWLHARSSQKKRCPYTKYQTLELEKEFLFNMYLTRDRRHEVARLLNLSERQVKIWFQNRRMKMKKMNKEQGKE
Chain of HOXD13 (Homo sapiens, UniProt P35453 263-343) (P35453 263-343): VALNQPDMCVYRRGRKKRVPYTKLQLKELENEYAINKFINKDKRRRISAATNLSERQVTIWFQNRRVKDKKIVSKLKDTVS
Chain of HOXC10 (Homo sapiens, UniProt Q9NYD6 254-340, K271E) (Q9NYD6 254-340 K271E): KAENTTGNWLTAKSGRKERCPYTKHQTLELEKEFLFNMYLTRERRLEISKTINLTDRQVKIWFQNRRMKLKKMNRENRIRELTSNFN
Chain of HOXC9 (Homo sapiens, UniProt P31274 178-260) (P31274 178-260): as the sequence (P31274 178-260 R193K) above, with K16R counted along it
Chain of HOXD13 (Homo sapiens, UniProt P35453 263-343, T313R) (P35453 263-343 T313R): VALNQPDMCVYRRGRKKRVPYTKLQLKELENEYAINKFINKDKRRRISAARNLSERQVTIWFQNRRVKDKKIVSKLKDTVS
Chain of HOXD13 (Homo sapiens, UniProt P35453 263-343, T313A) (P35453 263-343 T313A): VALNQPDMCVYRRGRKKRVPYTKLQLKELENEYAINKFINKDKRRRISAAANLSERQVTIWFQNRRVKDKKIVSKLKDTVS
Chain of HOXB9 (Homo sapiens, UniProt P17482 171-250) (P17482 171-250): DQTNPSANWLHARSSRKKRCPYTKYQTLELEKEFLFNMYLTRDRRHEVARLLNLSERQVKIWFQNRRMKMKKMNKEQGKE
Chain of HOXC10 (Homo sapiens, UniProt Q9NYD6 254-340) (Q9NYD6 254-340): as the sequence (Q9NYD6 254-340 K271E) above, with E18K counted along it
Chain of HOXB9 (Homo sapiens, UniProt P17482 171-250, T197M) (P17482 171-250 T197M): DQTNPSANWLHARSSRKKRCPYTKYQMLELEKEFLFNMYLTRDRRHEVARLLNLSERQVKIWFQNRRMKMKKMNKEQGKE
Chain of HOXC9 (Homo sapiens, UniProt P31274 178-260, K195R) (P31274 178-260 K195R): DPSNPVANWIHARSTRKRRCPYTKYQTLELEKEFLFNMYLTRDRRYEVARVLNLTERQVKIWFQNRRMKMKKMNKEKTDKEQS
Chain of ALX4 (Homo sapiens, UniProt Q9H161 200-286) (Q9H161 200-286): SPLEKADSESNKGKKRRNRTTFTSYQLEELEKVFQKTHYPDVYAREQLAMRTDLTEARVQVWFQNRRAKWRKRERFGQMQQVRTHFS
Chain of ALX4 (Homo sapiens, UniProt Q9H161 200-286, Q225E) (Q9H161 200-286 Q225E): as the sequence (Q9H161 200-286) above, with Q26E counted along it
Chain of PROP1 (Homo sapiens, UniProt O75360 56-141) (O75360 56-141): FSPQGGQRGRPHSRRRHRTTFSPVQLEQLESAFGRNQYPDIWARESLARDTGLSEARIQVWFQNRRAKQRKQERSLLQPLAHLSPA
Chain of MSX2 (Homo sapiens, UniProt P35548 130-214, F161Y) (P35548 130-214 F161Y): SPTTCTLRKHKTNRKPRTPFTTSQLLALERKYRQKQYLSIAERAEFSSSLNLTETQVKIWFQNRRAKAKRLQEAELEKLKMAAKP
Chain of MSX2 (Homo sapiens, UniProt P35548 130-214) (P35548 130-214): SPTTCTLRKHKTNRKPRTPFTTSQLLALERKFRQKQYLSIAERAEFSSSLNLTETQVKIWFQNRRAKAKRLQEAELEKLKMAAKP
Chain of MSX2 (Homo sapiens, UniProt P35548 130-214, R199I) (P35548 130-214 R199I): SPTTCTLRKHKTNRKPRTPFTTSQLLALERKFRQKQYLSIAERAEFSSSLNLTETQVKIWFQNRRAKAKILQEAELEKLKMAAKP
Chain of PROP1 (Homo sapiens, UniProt O75360 56-141, R99H) (O75360 56-141 R99H): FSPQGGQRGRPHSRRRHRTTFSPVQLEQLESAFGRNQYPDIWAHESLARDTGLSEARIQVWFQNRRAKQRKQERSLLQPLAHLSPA
Chain of PROP1 (Homo sapiens, UniProt O75360 56-141, F88S) (O75360 56-141 F88S): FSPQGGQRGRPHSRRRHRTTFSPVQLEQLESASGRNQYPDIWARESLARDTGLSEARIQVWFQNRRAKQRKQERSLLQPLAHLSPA

As to CATAAAAA, the binding signal is 9.93 upbm affinity estimate (log intensity, higher = more binding, comparable within an allelic series) with HOXB9 [1]; 12.8 upbm affinity estimate (log intensity, higher = more binding, comparable within an allelic series) with HOXC9 [2]; 12.6 upbm affinity estimate (log intensity, higher = more binding, comparable within an allelic series) with HOXC10 [3]; 12.4 upbm affinity estimate (log intensity, higher = more binding, comparable within an allelic series) in the assay with HOXB9 [4]; 13 upbm affinity estimate (log intensity, higher = more binding, comparable within an allelic series) in the assay with HOXC9 [5]; 10.7 upbm affinity estimate (log intensity, higher = more binding, comparable within an allelic series) with HOXD13 [6]. The binding signal is 13 upbm affinity estimate (log intensity, higher = more binding, comparable within an allelic series) with HOXC9 [7]; 11.8 upbm affinity estimate (log intensity, higher = more binding, comparable within an allelic series) with HOXD13 [8]; 12 upbm affinity estimate (log intensity, higher = more binding, comparable within an allelic series) in the assay with HOXC10 [9]; 11.6 upbm affinity estimate (log intensity, higher = more binding, comparable within an allelic series) with HOXD13 [10]; 12 upbm affinity estimate (log intensity, higher = more binding, comparable within an allelic series) with HOXB9 [11]; 11.4 upbm affinity estimate (log intensity, higher = more binding, comparable within an allelic series) in the assay with HOXC9 [12].

CTAATAAA: the binding signal with HOXB9 [1] is 9.76 upbm affinity estimate (log intensity, higher = more binding, comparable within an allelic series); in the assay with HOXC9 [2], 12.5 upbm affinity estimate (log intensity, higher = more binding, comparable within an allelic series); with HOXC10 [3] it was 12.5 upbm affinity estimate (log intensity, higher = more binding, comparable within an allelic series); with HOXB9 [4], 11.9 upbm affinity estimate (log intensity, higher = more binding, comparable within an allelic series); in the assay with HOXC9 [5] it was 12.7 upbm affinity estimate (log intensity, higher = more binding, comparable within an allelic series); in the assay with HOXD13 [6] it was 11.2 upbm affinity estimate (log intensity, higher = more binding, comparable within an allelic series). Moreover, the binding signal with HOXC9 [7] was 12.6 upbm affinity estimate (log intensity, higher = more binding, comparable within an allelic series); with HOXD13 [8], 12.3 upbm affinity estimate (log intensity, higher = more binding, comparable within an allelic series); with HOXC10 [9], 11.9 upbm affinity estimate (log intensity, higher = more binding, comparable within an allelic series); with HOXD13 [10], 12.1 upbm affinity estimate (log intensity, higher = more binding, comparable within an allelic series); with HOXB9 [11], 11.6 upbm affinity estimate (log intensity, higher = more binding, comparable within an allelic series); in the assay with HOXC9 [12], 11.1 upbm affinity estimate (log intensity, higher = more binding, comparable within an allelic series).

For the sequence CCGCCTGC, the binding signal in the assay with HOXB9 [1] is 8.29 upbm affinity estimate (log intensity, higher = more binding, comparable within an allelic series); in the assay with HOXC9 [2], 9.62 upbm affinity estimate (log intensity, higher = more binding, comparable within an allelic series); with HOXB9 [4], 8.24 upbm affinity estimate (log intensity, higher = more binding, comparable within an allelic series); in the assay with HOXC9 [5], 9.64 upbm affinity estimate (log intensity, higher = more binding, comparable within an allelic series); in the assay with MSX2 [13], 9.41 upbm affinity estimate (log intensity, higher = more binding, comparable within an allelic series); with HOXC9 [7], 9.49 upbm affinity estimate (log intensity, higher = more binding, comparable within an allelic series). In addition, the binding signal in the assay with MSX2 [14] is 9.55 upbm affinity estimate (log intensity, higher = more binding, comparable within an allelic series); with PROP1 [15] it was 6.72 upbm affinity estimate (log intensity, higher = more binding, comparable within an allelic series); in the assay with PROP1 [16], 6.65 upbm affinity estimate (log intensity, higher = more binding, comparable within an allelic series); with HOXB9 [11] it was 8.24 upbm affinity estimate (log intensity, higher = more binding, comparable within an allelic series); in the assay with HOXC9 [12] it was 9.72 upbm affinity estimate (log intensity, higher = more binding, comparable within an allelic series); with PROP1 [17], 6.62 upbm affinity estimate (log intensity, higher = more binding, comparable within an allelic series). In addition, the binding signal with MSX2 [18] is 9.55 upbm affinity estimate (log intensity, higher = more binding, comparable within an allelic series).

As to CATTAAAC, the binding signal in the assay with HOXB9 [1] is 9.93 upbm affinity estimate (log intensity, higher = more binding, comparable within an allelic series); with HOXC9 [2] it was 12.5 upbm affinity estimate (log intensity, higher = more binding, comparable within an allelic series); in the assay with HOXC10 [3], 12.2 upbm affinity estimate (log intensity, higher = more binding, comparable within an allelic series); with HOXB9 [4], 11.8 upbm affinity estimate (log intensity, higher = more binding, comparable within an allelic series); with HOXC9 [5] it was 12.6 upbm affinity estimate (log intensity, higher = more binding, comparable within an allelic series); with HOXC9 [7], 12.6 upbm affinity estimate (log intensity, higher = more binding, comparable within an allelic series). Moreover, the binding signal with HOXC10 [9] is 11.9 upbm affinity estimate (log intensity, higher = more binding, comparable within an allelic series); with HOXB9 [11] it was 11.6 upbm affinity estimate (log intensity, higher = more binding, comparable within an allelic series); with HOXC9 [12], 10.9 upbm affinity estimate (log intensity, higher = more binding, comparable within an allelic series).

Consider GTCGTAAA, for which the binding signal in the assay with HOXB9 [1] is 9.95 upbm affinity estimate (log intensity, higher = more binding, comparable within an allelic series); with HOXC9 [2], 13.1 upbm affinity estimate (log intensity, higher = more binding, comparable within an allelic series); with HOXC10 [3] it was 13.2 upbm affinity estimate (log intensity, higher = more binding, comparable within an allelic series); with HOXB9 [4] it was 12.6 upbm affinity estimate (log intensity, higher = more binding, comparable within an allelic series); with HOXC9 [5] it was 13.3 upbm affinity estimate (log intensity, higher = more binding, comparable within an allelic series); with HOXD13 [6], 10.9 upbm affinity estimate (log intensity, higher = more binding, comparable within an allelic series). Besides, the binding signal with HOXC9 [7] is 13 upbm affinity estimate (log intensity, higher = more binding, comparable within an allelic series); with HOXD13 [8], 12.3 upbm affinity estimate (log intensity, higher = more binding, comparable within an allelic series); with HOXC10 [9] it was 12.7 upbm affinity estimate (log intensity, higher = more binding, comparable within an allelic series); with HOXD13 [10] it was 11.9 upbm affinity estimate (log intensity, higher = more binding, comparable within an allelic series); with HOXB9 [11] it was 11.9 upbm affinity estimate (log intensity, higher = more binding, comparable within an allelic series); in the assay with HOXC9 [12], 11 upbm affinity estimate (log intensity, higher = more binding, comparable within an allelic series).

In the case of CCTTGCAG, the binding signal is 8.52 upbm affinity estimate (log intensity, higher = more binding, comparable within an allelic series) in the assay with HOXB9 [1]; 9.62 upbm affinity estimate (log intensity, higher = more binding, comparable within an allelic series) with HOXC9 [2]; 7.87 upbm affinity estimate (log intensity, higher = more binding, comparable within an allelic series) in the assay with ALX4 [19]; 8.04 upbm affinity estimate (log intensity, higher = more binding, comparable within an allelic series) with ALX4 [20]; 8.41 upbm affinity estimate (log intensity, higher = more binding, comparable within an allelic series) with HOXB9 [4]; 9.66 upbm affinity estimate (log intensity, higher = more binding, comparable within an allelic series) with HOXC9 [5]. Besides, the binding signal was 9.67 upbm affinity estimate (log intensity, higher = more binding, comparable within an allelic series) with HOXC9 [7]; 8.42 upbm affinity estimate (log intensity, higher = more binding, comparable within an allelic series) with HOXB9 [11]; 9.74 upbm affinity estimate (log intensity, higher = more binding, comparable within an allelic series) with HOXC9 [12].
